Data from PubChem BioAssay (EPA / NIEHS).
“And” between values parts separate entries of the source, which are not always exact repeats. Identical values can stand only once. Records with an inconclusive call do not appear. The source made the active and inactive calls. The calls were made as follows: active = hit-call score of the fitted dose curve at least 0.9, where 1 is the maximum; inconclusive = response in the unintended direction; inactive = score below 0.9.

The compounds below were run against rat Serotonin, 5-Hydroxytryptamine Receptor (5HT), Non-Selective Binding, Htr1a (gene 24473) (UniProt P19327) (assay: NVS_GPCR_r5HT_NonSelective: NovaScreen (NVS) G Protein-Coupled Receptor Assay for rat Serotonin, 5-Hydroxytryptamine Receptor (5HT), Non-Selective Binding (AID 2283295)).
Outline: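 Rat cortex membrane preparation incubated 1 h with radioligand and test chemical; bound radioactivity counted after filtration. Screening began in duplicate at 25 uM with concentration-series follow-up; fitting relative to DMSO.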

rat Serotonin, 5-Hydroxytryptamine Receptor (5HT), Non-Selective Binding, Htr1a (gene 24473), sequence (P19327 whole entry, looked up): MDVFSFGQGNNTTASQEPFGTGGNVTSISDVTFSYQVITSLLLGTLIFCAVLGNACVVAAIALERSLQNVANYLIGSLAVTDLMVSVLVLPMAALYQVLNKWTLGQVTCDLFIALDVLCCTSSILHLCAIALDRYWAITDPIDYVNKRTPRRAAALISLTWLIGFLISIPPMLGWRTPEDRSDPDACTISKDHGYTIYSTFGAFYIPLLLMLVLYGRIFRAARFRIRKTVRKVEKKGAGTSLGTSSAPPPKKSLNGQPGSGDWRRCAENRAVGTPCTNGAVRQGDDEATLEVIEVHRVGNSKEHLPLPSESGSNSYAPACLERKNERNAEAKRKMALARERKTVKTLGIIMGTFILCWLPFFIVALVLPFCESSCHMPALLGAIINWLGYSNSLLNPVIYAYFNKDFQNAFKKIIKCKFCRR

Structure (SMILES) | outcome | AC50
CS/C(C)=N/OC(=O)N(C)SN(C)C(=O)O/N=C(\C)SC | inactive | 
O=C(Nc1ccccc1)Nc1ccnc(Cl)c1 |  | 17 µM (active)
C=CCC1=C(C)[C@@H](OC(=O)[C@@H]2[C@@H](C=C(C)C)C2(C)C)CC1=O | inactive | 
COc1nc(NC(C)C)nc(NC(C)C)n1 | inactive | 

The compounds below were run against rat Corticotropin Releasing Factor Receptor (CRF), Crhr1 (gene 58959) (UniProt P35353) (assay: NVS_GPCR_rCRF: NovaScreen (NVS) G Protein-Coupled Receptor Assay for rat Corticotropin Releasing Factor Receptor (CRF) (AID 2283300)).
Description: NVS_GPCR_rCRF is a biochemical, single-readout assay that uses extracted gene-proteins from Rat cortical membranes in a tissue-based cell-free assay. Measurements were taken 2 hours after chemical dosing in a 96-well plate.NVS_GPCR_rCRF is one of one assay component(s) measured or calculated from the NVS_GPCR_rCRF assay. It is designed to make measurements of radioligand binding, a form of binding reporter, as detected with scintillation counting signals by […] radiodetection technology.Data from the assay component NVS_GPCR_rCRF was analyzed into 1 assay endpoint. This assay endpoint, NVS_GPCR_rCRF, was analyzed in the positive analysis fitting direction relative to DMSO as the negative control and baseline of activity. Using a type of binding reporter, loss-of-signal activity can be used to understand changes in the binding as they relate to the gene Crhr1. Furthermore, this assay endpoint can be referred to as a primary readout, because the performed assay has only produced 1 assay endpoint. To generalize the intended target to other relatable targets, this assay endpoint is annotated to the gpcr intended target family, where the subfamily is secretin receptor.
Binding assays used specific radioligands (tritiated, iodinated) with non-radioactive competitive displacement ligands in agonist or antagonist protocols (as indicated) and various reference compounds and inhibitors to titrate specific binding to receptors and transporters. Most enzyme assays (CYPs, kinases, phosphatases, proteases, HDACs) used recombinant protein and specific substrates (fluorescence mostly, some colorimetric and radioactive) and inhibitors, followed by a biochemical separation of substrate and product. All assays for the biochemical HTS were initially run in duplicate at a single concentration (10 uM for CYP450 assays and 25 uM for all others). […] Each assay was run with positive and negative controls, and concurrent controls on every plate. […]

rat Corticotropin Releasing Factor Receptor (CRF), Crhr1 (gene 58959), sequence (P35353 whole entry, looked up): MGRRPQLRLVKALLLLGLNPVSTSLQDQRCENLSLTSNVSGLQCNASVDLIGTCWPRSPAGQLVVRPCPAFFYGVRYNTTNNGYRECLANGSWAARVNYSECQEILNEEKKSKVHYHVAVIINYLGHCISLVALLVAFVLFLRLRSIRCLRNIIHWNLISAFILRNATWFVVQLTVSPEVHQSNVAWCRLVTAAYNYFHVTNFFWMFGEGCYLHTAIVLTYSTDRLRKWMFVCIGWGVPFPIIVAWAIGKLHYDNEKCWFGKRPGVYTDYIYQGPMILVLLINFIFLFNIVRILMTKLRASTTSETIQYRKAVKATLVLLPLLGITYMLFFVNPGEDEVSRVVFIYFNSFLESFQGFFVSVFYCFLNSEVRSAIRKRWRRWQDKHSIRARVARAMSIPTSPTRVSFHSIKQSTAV

Structure (SMILES) | outcome
CNC(=S)S | inactive
CCNc1nc(Cl)nc(NC(C)C)n1 | inactive
N#Cc1nn(-c2c(Cl)cc(C(F)(F)F)cc2Cl)c(N)c1S(=O)C(F)(F)F (stereo not drawn) | inactive

Each compound was assayed against rat Histamine Receptor (H3), Hrh3 (gene 85268) (UniProt Q9QYN8) (assay: NVS_GPCR_rH3: NovaScreen (NVS) G Protein-Coupled Receptor Assay for rat Histamine Receptor (H3) (AID 2283303)).
Outline: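 Filter-binding radioligand competition on rat forebrain membranes, 1 h incubation; compounds screened at 25 µM in duplicate and followed in concentration series to 50 µM, loss of bound signal vs DMSO.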

rat Histamine Receptor (H3), Hrh3 (gene 85268), sequence (Q9QYN8 whole entry, looked up): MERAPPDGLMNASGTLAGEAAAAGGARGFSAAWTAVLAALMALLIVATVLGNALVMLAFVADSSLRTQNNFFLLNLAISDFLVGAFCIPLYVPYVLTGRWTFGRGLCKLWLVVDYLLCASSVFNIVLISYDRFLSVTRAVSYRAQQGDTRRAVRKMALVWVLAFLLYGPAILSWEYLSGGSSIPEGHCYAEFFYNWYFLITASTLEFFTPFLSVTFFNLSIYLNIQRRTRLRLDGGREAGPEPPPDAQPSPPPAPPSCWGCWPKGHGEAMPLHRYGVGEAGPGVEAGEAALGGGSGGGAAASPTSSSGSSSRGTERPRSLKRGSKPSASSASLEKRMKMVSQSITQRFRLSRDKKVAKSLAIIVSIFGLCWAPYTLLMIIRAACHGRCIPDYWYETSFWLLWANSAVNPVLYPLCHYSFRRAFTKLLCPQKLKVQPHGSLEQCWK

Structure (SMILES) | AC50 | outcome
CS/C(C)=N/OC(=O)N(C)SN(C)C(=O)O/N=C(\C)SC | 2 µM (active) | 
CCCCNC(=O)OCC#CI | 4.99 µM (active) and 6.92 µM (active) | 
Cc1ccc(-c2c(Cl)nc(C#N)n2S(=O)(=O)N(C)C)cc1 | 5.9 µM (active) | 
N#CC(CCc1ccc(Cl)cc1)(Cn1cncn1)c1ccccc1 (stereo not drawn) |  | inactive

These compounds were tested against Metabotropic glutamate receptor 1 (Rattus norvegicus) (UniProt P23385) (assay: NVS_GPCR_rmMGluR1: NovaScreen (NVS) G Protein-Coupled Receptor Assay for rat Glutamate Metabotropic Receptor 1 (MGluR1) (AID 2283305)).
Outline: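 Binding to native receptor from rat cerebellum extract, measured as displacement of a radioligand (scintillation counting, filter separation) after 1 hour. Compounds tested at 25 uM in duplicate, then titrated to a 50 uM maximum.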

Metabotropic glutamate receptor 1 (Rattus norvegicus), sequence (P23385 whole entry, looked up): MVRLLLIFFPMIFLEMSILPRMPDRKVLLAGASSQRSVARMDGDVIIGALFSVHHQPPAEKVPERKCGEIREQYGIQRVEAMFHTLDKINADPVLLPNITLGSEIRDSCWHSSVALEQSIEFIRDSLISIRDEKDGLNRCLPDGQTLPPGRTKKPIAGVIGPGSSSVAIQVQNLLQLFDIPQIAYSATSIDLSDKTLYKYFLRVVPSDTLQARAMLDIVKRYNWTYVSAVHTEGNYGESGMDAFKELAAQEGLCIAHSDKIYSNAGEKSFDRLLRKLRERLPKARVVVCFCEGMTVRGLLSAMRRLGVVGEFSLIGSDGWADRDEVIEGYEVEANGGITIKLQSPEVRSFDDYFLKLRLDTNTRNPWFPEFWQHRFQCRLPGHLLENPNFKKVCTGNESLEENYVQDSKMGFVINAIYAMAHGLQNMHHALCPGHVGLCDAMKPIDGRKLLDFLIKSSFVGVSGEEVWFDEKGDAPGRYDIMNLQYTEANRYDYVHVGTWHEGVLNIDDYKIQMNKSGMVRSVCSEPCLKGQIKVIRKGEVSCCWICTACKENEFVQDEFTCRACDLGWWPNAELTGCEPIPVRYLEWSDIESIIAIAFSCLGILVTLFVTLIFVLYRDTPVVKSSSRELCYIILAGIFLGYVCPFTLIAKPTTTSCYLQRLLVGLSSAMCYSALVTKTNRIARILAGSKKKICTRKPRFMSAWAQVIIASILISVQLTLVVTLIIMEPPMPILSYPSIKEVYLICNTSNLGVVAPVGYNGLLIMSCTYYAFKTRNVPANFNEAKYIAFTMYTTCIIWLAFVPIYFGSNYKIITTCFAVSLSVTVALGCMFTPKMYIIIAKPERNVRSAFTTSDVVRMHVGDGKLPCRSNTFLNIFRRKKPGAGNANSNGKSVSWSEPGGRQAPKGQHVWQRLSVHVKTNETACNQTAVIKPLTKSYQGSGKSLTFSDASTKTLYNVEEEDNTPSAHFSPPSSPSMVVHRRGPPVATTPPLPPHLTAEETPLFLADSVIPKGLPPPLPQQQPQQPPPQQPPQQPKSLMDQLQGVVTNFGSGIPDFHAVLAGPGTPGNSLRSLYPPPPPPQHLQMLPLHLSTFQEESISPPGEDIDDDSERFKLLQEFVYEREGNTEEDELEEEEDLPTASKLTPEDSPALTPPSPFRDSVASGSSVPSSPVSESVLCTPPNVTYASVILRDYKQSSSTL

Structure (SMILES) | outcome | AC50
Cc1c(F)c(F)c(COC(=O)C2C(/C=C(\Cl)C(F)(F)F)C2(C)C)c(F)c1F (stereo not drawn) | inactive | 
COc1cnc(OC)n2nc(NS(=O)(=O)c3c(OCC(F)F)cccc3C(F)(F)F)nc12 | inactive | 
CCCCNC(=O)OCC#CI |  | 19.2 µM (active) and 1.24 µM (active)

These compounds were tested against Adra2b (gene 24174) (UniProt P19328) (assay: NVS_GPCR_rmAdra2B: NovaScreen (NVS) G Protein-Coupled Receptor Assay for hybird cells Adrenergic, Alpha 2B Receptor (Adra2B) (AID 2283306)).
Outline: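 Compounds screened first at 25 uM in duplicate, with actives followed up in concentration-response; specific radioligand displacement from hybrid neuroglioma/blastoma cell membrane preparations measured by filter scintillation counting after 1 h, normalized to DMSO.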

Adra2b (gene 24174), sequence (P19328 whole entry, looked up): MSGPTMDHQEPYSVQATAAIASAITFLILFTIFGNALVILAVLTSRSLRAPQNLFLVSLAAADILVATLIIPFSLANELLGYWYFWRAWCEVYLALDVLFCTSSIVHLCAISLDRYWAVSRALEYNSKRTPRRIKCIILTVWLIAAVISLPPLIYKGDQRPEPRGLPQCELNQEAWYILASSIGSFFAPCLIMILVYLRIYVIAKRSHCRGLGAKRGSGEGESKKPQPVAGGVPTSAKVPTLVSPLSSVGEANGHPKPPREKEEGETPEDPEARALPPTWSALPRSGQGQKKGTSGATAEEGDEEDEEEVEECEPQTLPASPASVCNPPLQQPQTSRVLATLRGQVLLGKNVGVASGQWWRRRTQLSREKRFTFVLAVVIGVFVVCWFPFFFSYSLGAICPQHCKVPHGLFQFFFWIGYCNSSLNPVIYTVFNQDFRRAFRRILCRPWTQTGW

Structure (SMILES) | AC50
O=C(Nc1ccccc1)Nc1ccnc(Cl)c1 | 8.91 µM (active)
CC1COC(Cn2cncn2)(c2ccc(Oc3ccc(Cl)cc3)cc2Cl)O1 (stereo not drawn) | 4.59 µM (active)
CCON=C(CC)C1=C(O)CC(c2c(C)cc(C)cc2C)CC1=O (stereo not drawn) | 2.7 µM (active)
Cc1ccc(-c2c(Cl)nc(C#N)n2S(=O)(=O)N(C)C)cc1 | 4.08 µM (active)
